Laboratory results published in PubChem BioAssay AID488975 (Johns Hopkins Ion Channel Center, 2010).
The campaign covered roughly 310,000 compounds. About 2,600 (0.84%) were called active.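 The calls were made as follows: active = B-score over 3 SD under the library average, and starting fluorescence ratio not unusually high; inactive = the rest.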 For the sample, actives were picked, then their nearest neighbours and some compounds at random.

Each compound was assayed against High affinity choline transporter 1 (Homo sapiens) (UniProt Q9GZV3) (assay: inhibitors of human choline transporter CHT (AID 488975;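 as to B-score: choline stimulus applied at its EC90 after an EC20 pre-addition; B-score computed on integrated fluorescence ratio after choline addition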)). Conditions: CHT-expressing cells, membrane potential dye, choline response, at 10 µM; stronger effect = lower value.
Sequence of High affinity choline transporter 1 (Homo sapiens) (Q9GZV3 whole entry, looked up): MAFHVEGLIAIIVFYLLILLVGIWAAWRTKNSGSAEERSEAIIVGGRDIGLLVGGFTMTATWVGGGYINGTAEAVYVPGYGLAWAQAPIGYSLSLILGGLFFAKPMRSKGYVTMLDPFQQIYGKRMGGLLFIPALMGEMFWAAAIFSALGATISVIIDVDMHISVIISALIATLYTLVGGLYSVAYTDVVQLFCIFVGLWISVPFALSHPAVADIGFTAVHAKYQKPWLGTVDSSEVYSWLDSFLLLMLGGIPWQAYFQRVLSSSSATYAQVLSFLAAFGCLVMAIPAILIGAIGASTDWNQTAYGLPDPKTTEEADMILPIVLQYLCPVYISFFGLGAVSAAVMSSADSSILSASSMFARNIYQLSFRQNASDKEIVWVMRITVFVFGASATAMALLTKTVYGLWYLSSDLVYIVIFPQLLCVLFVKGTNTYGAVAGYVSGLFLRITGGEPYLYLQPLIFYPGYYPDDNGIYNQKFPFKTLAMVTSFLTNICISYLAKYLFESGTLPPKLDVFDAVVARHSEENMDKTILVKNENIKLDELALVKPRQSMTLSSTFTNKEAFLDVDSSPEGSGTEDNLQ

Q: For `O=C(NCCCn1ccnc1)c1ccccc1F`, which B-score is on record?
A: inactive

Q: `Cc1c2cnn(CC(=O)NCCCN3CC(C)CC(C)C3)c(=O)c2c(C)n1Cc1ccc(Cl)cc1` (stereo unspecified) was tested. Which B-score did it give?
A: inactive

Q: `CCN1C(=O)[C@H]2[C@@H](c3ccc(C)cc3)N3C(=O)N(c4cccc(Br)c4)C(=O)[C@@]3(CC)[C@H]2C1=O` was tested. Which B-score did it give?
A: inactive

Q: For `Cc1cc(C)n(-c2ccc(Cl)c(C(=O)O)n2)n1`, which B-score is on record?
A: inactive

Q: `CCOC(=O)N1CCN(C(=O)CN(c2ccc(C)c(C)c2)S(=O)(=O)c2ccccc2)CC1` was tested. Which B-score did it give?
A: inactive

Q: For `O=C(Nc1ccc2nc3n(c(=O)c2c1)CCCC3)c1ccc(Cl)nc1`, which B-score is on record?
A: inactive

Q: For `S=C(Nc1cccc(Cl)c1)Nc1ccc2c(c1)OCCO2`, which B-score is on record?
A: inactive

Q: Which B-score does the source give for `NC(=O)NCCCC(=O)O` here?
A: inactive

Q: How did the B-score turn out when `CCN(CC(=O)Nc1c(F)cccc1F)C(=O)c1ccc(-c2ccccc2)cc1` was run?
A: inactive

Q: For `CCCn1c(C)cc(-c2csc(NC(=O)CCc3nc4ccccc4c(=O)[nH]3)n2)c1C`, which B-score is on record?
A: inactive

Q: Which B-score does the source give for `CCN(C(=O)COC(=O)C1CCN(S(=O)(=O)c2ccc(C)c(C)c2)CC1)C1CCS(=O)(=O)C1` (stereo unspecified) here?
A: inactive

Q: For `COc1ccc(C2=NOC(Cn3nc(C(=O)NCc4ccc5c(c4)OCO5)cc3-c3ccccc3)C2)cc1` (stereo unspecified), which B-score is on record?
A: inactive

Q: With `COc1ccc2oc(C(=O)OCC(=O)N(CC(C)C)c3c(N)n(Cc4ccccc4)c(=O)[nH]c3=O)c(C)c2c1` as the compound, how does the B-score read?
A: inactive

Q: How did the B-score turn out when `Cc1ccc(-c2csc(NC(=O)C3=COCCO3)n2)cc1C` was run?
A: inactive

Q: With `O=C(c1c(F)cccc1Cl)N1CCN(S(=O)(=O)c2ccc3c(c2)OCCCO3)CC1` as the compound, how does the B-score read?
A: -5.01 (active)

Q: With `N#Cc1ccc(C(=O)Nc2cccc3cccnc23)c(F)c1` as the compound, how does the B-score read?
A: -5.02 (active)

Q: `Cc1nc2ccccc2c(=O)n1-c1ccc(F)c(NC(=O)c2cccs2)c1` was tested. Which B-score did it give?
A: inactive

Q: How did the B-score turn out when `COc1ccc2oc(C(=O)N(CC(C)C)C3CCS(=O)(=O)C3)c(C)c2c1` (stereo unspecified) was run?
A: inactive

Q: How did the B-score turn out when `O=[N+]([O-])c1ccccc1Nc1ccc(O)cc1` was run?
A: -5.48 (active)

Q: With `CC(C)c1ccc(S(=O)(=O)N2CCN(C(=O)CN3C(=O)NC(C)(c4ccccc4)C3=O)CC2)cc1` (stereo unspecified) as the compound, how does the B-score read?
A: inactive

Q: `CCCCCCCN=C(C)c1ccccc1O` was tested. Which B-score did it give?
A: inactive

Q: For `Cc1sc2c(c1C)c(=O)n(-c1ccccc1)c(=O)n2CC(=O)NCC1CCCO1` (stereo unspecified), which B-score is on record?
A: inactive

Q: For `Cc1ccc(S(=O)(=O)CCC(=O)Nc2nnc(CC(C)C)s2)cc1`, which B-score is on record?
A: inactive

Q: Which B-score does the source give for `CCN1CN(Cc2ccccc2)CNC1=S` here?
A: inactive

Q: Which B-score does the source give for `COc1ccc(C(=O)NNC(=S)NC(=O)c2ccccc2)cc1` here?
A: -5.26 (active)

Q: With `Cc1cc(S(=O)(=O)Nc2ccc(C(=O)NCC(c3ccco3)N3CCCC3)cc2)ccc1F` (stereo unspecified) as the compound, how does the B-score read?
A: inactive

Q: Which B-score does the source give for `CN(C)CCn1c2c(c(SCC(=O)NCc3ccccc3)nc1=O)CCC2` here?
A: inactive

Q: For `CC(=O)Nc1ccc(C(=O)Nc2cccc(S(=O)(=O)NC3=NCCC3)c2)cc1`, which B-score is on record?
A: inactive

Q: `OCCCNc1nc(-c2ccccc2)c2cc(Cl)ccc2n1` was tested. Which B-score did it give?
A: inactive

Q: With `CCN1C(=O)[C@@H]2[C@@H](c3ccc(-c4ccc(OC)cc4)c(OC)c3)N3CCC[C@@]3(C(=O)OC)[C@@H]2C1=O` as the compound, how does the B-score read?
A: inactive

Q: How did the B-score turn out when `Cc1cc(OC(C)C(=O)Nc2ccc(S(=O)(=O)Nc3onc(C)c3C)cc2)cc(C)c1Cl` (stereo unspecified) was run?
A: -4.96 (active)
